Results on eight molecules are retold here after paper PMC8222333, “AsCas12a ultra nuclease facilitates the rapid generation of therapeutic cell medicines”.

Residue numbers refer to the chain shown, from its start.

First the molecules themselves.
B1: ATGC (dsDNA)
DNA 1: GCTATCTAGTGCTCAGTACGCACTGATGCAGGAAACTTCTGGCAGGACCAGGTCATGAGATCGGAAGAGCACACGTCTGAACTCCAGTCA
DNA 2: TGACTGGAGTTCAGACGTGTGCTCTTCCGATCTCATGACCTGGTCCTGCCAGAAGTTTCCTGCATCAGTGCGTACTGAGCACTAGATAGC
RNA: AAUUUCUACUCUUGUAGAUAGGAAACUUCUGGCAGGACC
B2: CGTT (dsDNA)
DNA 1: B1 DNA 1 with A26C, T27G, G28T, C29T
DNA 2: B1 DNA 2 with G62A, C63A, A64C, T65G
RNA: B1 RNA
B3: CATC (dsDNA)
DNA 1: B1 DNA 1 with A26C, T27A, G28T
DNA 2: B1 DNA 2 with C63A, A64T, T65G
RNA: B1 RNA
B4: CATG (dsDNA)
DNA 1: B1 DNA 1 with A26C, T27A, G28T, C29G
DNA 2: B1 DNA 2 with G62C, C63A, A64T, T65G
RNA: B1 RNA
B5: CACT (dsDNA)
DNA 1: B1 DNA 1 with A26C, T27A, G28C, C29T
DNA 2: B1 DNA 2 with G62A, C63G, A64T, T65G
RNA: B1 RNA
B6: CATA (dsDNA)
DNA 1: B1 DNA 1 with A26C, T27A, G28T, C29A
DNA 2: B1 DNA 2 with G62T, C63A, A64T, T65G
RNA: B1 RNA
B7: CCCA (dsDNA)
DNA 1: B1 DNA 1 with A26C, T27C, G28C, C29A
DNA 2: B1 DNA 2 with G62T, C63G, A64G, T65G
RNA: B1 RNA
B8: CCCG (dsDNA)
DNA 1: B1 DNA 1 with A26C, T27C, G28C, C29G
DNA 2: B1 DNA 2 with G62C, C63G, A64G, T65G
RNA: B1 RNA

The target in the first assay is dAsCas12a E174R (Acidaminococcus sp., UniProt U2UMQ6 1-1307, E174R;D908A;E993A;D1235A). Kind of assay: Spec-seq (native PAGE EMSA with sequencing of bound and unbound); 25 mM Tris-HCl pH 7.4, 150 mM KCl, 5 mM MgCl2, 10% glycerol, 1 mM DTT, 40 ng/uL salmon sperm DNA; 400 nM Cas12a, 480 nM crRNA, 50 nM library, 37 C 1 h; native PAGE at room temperature; high values mean tight binding. As to conditions: protein: recombinant. (In general: A gel shift assay detects complexes by their altered migration in electrophoresis.)
In the case of B1, the binding signal was -8.95 lnKA.
The same measure, in the same setting: with B2 the figure was -8.95 lnKA; with B3, -8.78 lnKA.
Same read-out and setting: with B4 the figure was -8.38 lnKA; with B5, -8.98 lnKA; with B6, -7.55 lnKA.
Same read-out and setting: with B7 the figure was -8.63 lnKA; with B8, -8.56 lnKA.

Another assay has as its target dAsCas12a S542R (Acidaminococcus sp., UniProt U2UMQ6 1-1307, S542R;D908A;E993A;D1235A). Described as above. Conditions: protein: recombinant.
As to B1, the binding signal was -8.32 lnKA.
Still for that read-out and setting: with B2 the figure was -8.31 lnKA; with B3, -8.13 lnKA; with B4, -8.49 lnKA.
Same read-out and setting: with B5 the figure was -8.41 lnKA.
On to B6, for which the binding signal was -8.31 lnKA.
Still for that read-out and setting: the figure for B7 is -6.21 lnKA.
B8: the binding signal was -6.18 lnKA.

In the next assay the target is d-enCas12a (Acidaminococcus sp., UniProt U2UMQ6 1-1307, E174R;S542R;K548R;D908A;E993A;D1235A). The description is as above. As to conditions: protein: recombinant.
For B1, the binding signal was -5.32 lnKA.
Still for that read-out and setting: the figure for B2 is -5.2 lnKA.
On to B3, for which the binding signal is -3.35 lnKA.
On the same count and under the same terms, the figure for B4 is -4.73 lnKA; for B5 it is -4.47 lnKA; for B6 it is -2.95 lnKA.
Still for that read-out and setting: with B7 the figure was -3.48 lnKA; with B8, -4.37 lnKA.

A further assay addresses d-enCas12a-Ultra (Acidaminococcus sp., UniProt U2UMQ6 1-1307, E174R;S542R;K548R;M537R;F870L;D908A;E993A;D1235A). The description is as above. As to conditions: protein: recombinant.
B1: the binding signal was -2.52 lnKA.
The same measure, in the same setting: the figure for B2 is -2.1 lnKA; for B3 it is -1.16 lnKA.
Regarding B4, the binding signal is -2.28 lnKA.
As for B5, the binding signal is -1.3 lnKA.
Same read-out and setting: the figure for B6 is -0.95 lnKA; for B7 it is -0.7 lnKA.
Same read-out and setting: the figure for B8 is -0.97 lnKA.

The target of another assay is dAsCas12a K548R (Acidaminococcus sp., UniProt U2UMQ6 1-1307, K548R;D908A;E993A;D1235A). Described as above. As to conditions: protein: recombinant.
As to B3, the binding signal was -8.88 lnKA.
